Data published in PubChem BioAssay (Tox21).
Several values for one entry are separate records, joined by “and”; a condition that tells them apart may be missing. Equal entries are not always repeated. Records with an inconclusive call do not appear. The source holds several records for some structures; these can differ, active in one and inactive in another. Activity calls are given as the source filed them. Unless noted, the call rests on the fitted dose curve; in most records, active means well fitted curve in the direction sought with a large enough effect in the repeat runs; inconclusive means weak or mixed curves; inactive means no such curve, though single readings can be large; an effect the other way counts as inactive or inconclusive.

Legend:
[1] = qHTS assay to identify small molecule agonists of the hypoxia (HIF-1) signaling pathway - cell viability counter screen (AID 1224844; calls by dose curve; further: nearly all actives have a fitted effect of over 50% in size)
In short: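 Cytotoxicity measured by CellTiter-Glo ATP luminescence in the wells also read for beta-lactamase signal. Cells were HRE-bla ME-180 (2,000/well, 0.5% dialyzed FBS), exposed to compounds for 17 h at 37C.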

[2] = qHTS assay to identify small molecule agonists of H2AX (AID 1224845; active means well fitted activation curve with a large enough effect in the signal ratio in the repeat runs, not every such curve was filed as active; the % refers to the signal ratio)
In short: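 Phospho-H2AX Ser139 measured by HTRF (ex 320 nm; em 665 and 620 nm) after 24 hr antibody incubation. Compounds, 15 concentrations, 0.76% DMSO, were applied to CHO-K1 cells for 3hr at 37C before lysis.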

[3] = qHTS assay to identify small molecule agonists of the hypoxia (HIF-1) signaling pathway (AID 1224846; active means well fitted activation curve with a large enough effect in the signal ratio in the repeat runs, not every such curve was filed as active; the % refers to the signal ratio)
In short: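 Compounds added to ME-180 cells carrying hypoxia-response-element beta-lactamase reporter (0.5% dialyzed FBS, 5 h preplating), 17 h at 37C; agonist activity detected by CCF4-AM B/G FRET read-out.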

[4] = qHTS assay to identify small molecule antagonists of the estrogen related receptor (ERR) signaling pathway from Tox21 library (AID 1224848); further: nearly all actives have a fitted effect of over 50% in size; further: potency means the concentration at half of the fitted maximal effect
In short: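 ERR cell line, 2,000 cells/well. 6 h settle, then compound (DMSO) added; 18 h at 37 C; ONE-Glo luminescence after 30 min RT.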

[5] = qHTS RealTime-Glo MT Cell Viability Assay in HepG2 cells - 24 hour (AID 1224867); further: nearly all actives have a fitted effect of over 50% in size
In short: (§1)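 Cell number in HepG2 cultures estimated from NanoLuc luminescence generated by metabolic reduction of a prosubstrate by living cells. The homogeneous, nonlytic format allowed repeated reads at 0, 8, 16, 24, 32 and 40 h of compound exposure.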

[6] = qHTS RealTime-Glo MT Cell Viability Assay in HEK293 cells - 32 hour (AID 1224868); further: nearly all actives have a fitted effect of over 50% in size; further: potency means the concentration at half of the fitted maximal effect
In short: (§2)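 Homogeneous bioluminescent viability format in HEK293 cells (600 cells/well). Following 5 h at 37 C/5% CO2, 23 nL compound was pintooled; the signal was measured repeatedly during 40 h incubation.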

[7] = A CellTox Green Cytotoxicity Assay to monitor cytotoxicity in HEK293 cells - 0 hour (AID 1224869); further: nearly all actives have a fitted effect of over 50% in size
In short: (§3)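 Fluorescence from a DNA-binding dye excluded by viable cells was measured repeatedly in the same HEK293 wells (600 cells/well) during continuous compound exposure at 37 C. Each assay gives one read point: 0, 8, 16, 24, 32 or 40 h.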

[8] = qHTS RealTime-Glo MT Cell Viability Assay in HepG2 cells - 40 hour (AID 1224870); further: nearly all actives have a fitted effect of over 50% in size
In short: (§4)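 Real-time viability: cells seeded at 600 per well together with NanoLuc and cell-permeant prosubstrate, compounds added after 5 h incubation. Luminescence tracked at 0, 8, 16, 24, 32 and 40 h of exposure.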

[9] = qHTS RealTime-Glo MT Cell Viability Assay in HepG2 cells - 8 hour (AID 1224873); further: nearly all actives have a fitted effect of over 55% in size
In short: as §4

[10] = qHTS RealTime-Glo MT Cell Viability Assay in HEK293 cells - 40 hour (AID 1224874); conditions: RealTime-Glo luminescence; max response: stronger effect = lower value; further: nearly all actives have a fitted effect of over 50% in size; further: potency means the concentration at half of the fitted maximal effect
In short: (§5)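 Luminescence, which tracks viable cell number through reduction of the prosubstrate to a NanoLuc substrate, was read over continuous 37 C culture. Cells (600/well) were premixed with reagent and rested 5 h before 23 nL of compound in DMSO was pinned.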

[11] = A CellTox Green Cytotoxicity Assay to monitor cytotoxicity in HEK293 cells - 24 hour (AID 1224875); further: nearly all actives have a fitted effect of over 45% in size
In short: as §3

[12] = A CellTox Green Cytotoxicity Assay to monitor cytotoxicity in HepG2 cells - 16 hour (AID 1224876); further: nearly all actives have a fitted effect of over 45% in size
In short: (§6)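 Real-time cytotoxicity: fluorescence of a cell-impermeant cyanine dye binding DNA of dead HepG2 cells, measured repeatedly (0–40 h) during compound exposure at 37 C. Cells seeded 600/well with reagent, dosed after 5 h.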

[13] = qHTS RealTime-Glo MT Cell Viability Assay in HepG2 cells - 32 hour (AID 1224877); further: nearly all actives have a fitted effect of over 55% in size
In short: as §1

[14] = A CellTox Green Cytotoxicity Assay to monitor cytotoxicity in HepG2 cells - 24 hour (AID 1224878); further: nearly all actives have a fitted effect of over 45% in size
In short: as §6

[15] = A CellTox Green Cytotoxicity Assay to monitor cytotoxicity in HepG2 cells - 40 hour (AID 1224879); further: nearly all actives have a fitted effect of over 40% in size
In short: as §6

[16] = qHTS RealTime-Glo MT Cell Viability Assay in HEK293 cells - 0 hour (AID 1224880); further: top concentration of the series differs between compounds; nearly all actives have a fitted effect of over 45% in size
In short: as §5

[17] = qHTS assay to identify small molecule agonists of H2AX - cell viability counter screen (AID 1224847; calls by dose curve; further: top concentration of the series differs between compounds; nearly all actives have a fitted effect of over 30% in size)
In short: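 Read-out: CellTiter-Glo luminescence, 30 min RT. Cells: wild-type CHO-K1, 1000/well, 10% FBS, plated overnight at 37C. Treatment: 15 concentrations, 3 hr, 37C, 0.76% DMSO.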

[18] = qHTS RealTime-Glo MT Cell Viability Assay in HEK293 cells - 16 hour (AID 1224872); further: nearly all actives have a fitted effect of over 50% in size; further: potency means the concentration at half of the fitted maximal effect
In short: as §2

[19] = A CellTox Green Cytotoxicity Assay to monitor cytotoxicity in HEK293 cells - 40 hour (AID 1224871); further: nearly all actives have a fitted effect of over 45% in size
In short: as §3

[20] = qHTS assay to identify small molecule agonists of the estrogen related receptor (ERR) signaling pathway from Tox21 library (AID 1224849; calls by dose curve; further: nearly all actives have a fitted effect of over 15% in size); conditions: ERR reporter cell line, ONE-Glo luciferase, 18 h
In short: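 Luminescent agonist read-out (One-Glo, 30-minute room-temperature incubation) following 18-hour compound treatment at 37 C of the ERR cell line, which had been plated 6 hours before dosing.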
On the % scale 0 is the no-effect control and ±100 the full control effect.

CCCCOCCOC(C)=O
inactive: Potency [1] | Potency [2] | outcome [3] | Potency [4] | Potency [5] | Potency [6] | Potency [7] | Potency [8] | Potency [9] | max response [10] 4.03% and 1.95% | Potency [11] | Potency [12] | Potency [13] | Potency [14] | Potency [15] | Potency [16]

CC(C)COC(=O)c1ccccc1C(=O)OCC(C)C
inactive: Potency [1] | Potency [2] | outcome [3] | Potency [17] | Potency [5] | Potency [6] | Potency [7] | Potency [8] | Potency [18] | Potency [9] | max response [10] 8.51% and 5.74% | Potency [11] | Potency [12] | Potency [13] | Potency [14] | Potency [15] | Potency [16]

O=NN1CCOCC1
inactive and 2.19 µM (active): Potency [6]
inactive: Potency [1] | Potency [2] | outcome [3] | Potency [5] | Potency [7] | Potency [8] | Potency [19] | Potency [9] | max response [10] -0.852% | Potency [11] | Potency [12] | Potency [13] | Potency [14] | Potency [15] | Potency [16]
active: Potency [10] 1.95 µM
inactive and 3.47 µM (active): Potency [18]

[CH3][Sn]([Cl])([Cl])[Cl]
inactive: Potency [1] | Potency [2] | outcome [3] | Potency [17] | Potency [5] | Potency [6] | Potency [7] | Potency [8] | Potency [18] | Potency [9] | Potency [11] | Potency [12] | Potency [13] | Potency [14] | Potency [15] | Potency [16]

CC1=C(C(=O)Nc2ccccc2)SCCO1
inactive: Potency [1] | Potency [2] | outcome [3] | Potency [17] | Potency [5] | Potency [6] | Potency [7] | Potency [8] | Potency [18] | Potency [9] | max response [10] -20.6% and -17.9% | Potency [11] | Potency [12] | Potency [13] | Potency [14] | Potency [15] | Potency [16]

Clc1cccc(C(Cl)(Cl)Cl)n1
inactive: Potency [1] | Potency [2] | outcome [3] | Potency [17] | Potency [5] | Potency [6] | Potency [7] | Potency [8] | Potency [18] | Potency [9] | max response [10] 2.13% and -1.58% | Potency [11] | Potency [13] | Potency [16]

COP(=S)(OC)Oc1ccc(Sc2ccc(OP(=S)(OC)OC)cc2)cc1
27.3 µM (active) and inactive: Potency [4]
inactive: Potency [1] | Potency [2] | outcome [3] | activity change, positive = activation ([20]; at 42.5 µM (top of the series)) -3.82% | activity change, positive = activation ([20]; at 92.4 µM (top of the series)) -40% | Potency [5] | Potency [6] | Potency [7] | Potency [8] | Potency [19] | Potency [9] | Potency [11] | Potency [12] | Potency [13] | Potency [14] | Potency [15] | Potency [16]
